Screening data from PubChem.
Most compounds without a hit are left out; they make up all but 4.6% or so of the library.
USP7 inh: human USP7 deubiquitinase inhibition; Q93009; AID 1645854; purified USP7, Ub-rhodamine cleavage fluorescence; 47,000 tested, 0.3% active; inhibition, % at 20 µM
USP10 inh: inhibitors of human USP10 deubiquitinase. AID 1645856. 47,000 tested, 1.1% active. inhibition, % at 20 µM. purified USP10, Ub-rhodamine fluorescence, 60 min
USP8 block: blocks human USP8 ubiquitin-rhodamine cleavage; P40818; purified USP8, Ub-rhodamine cleavage fluorescence, 30 min; inhibition, % at 20 µM; 47,000 tested, 4.2% active
Target sequence (P40818 whole entry, looked up): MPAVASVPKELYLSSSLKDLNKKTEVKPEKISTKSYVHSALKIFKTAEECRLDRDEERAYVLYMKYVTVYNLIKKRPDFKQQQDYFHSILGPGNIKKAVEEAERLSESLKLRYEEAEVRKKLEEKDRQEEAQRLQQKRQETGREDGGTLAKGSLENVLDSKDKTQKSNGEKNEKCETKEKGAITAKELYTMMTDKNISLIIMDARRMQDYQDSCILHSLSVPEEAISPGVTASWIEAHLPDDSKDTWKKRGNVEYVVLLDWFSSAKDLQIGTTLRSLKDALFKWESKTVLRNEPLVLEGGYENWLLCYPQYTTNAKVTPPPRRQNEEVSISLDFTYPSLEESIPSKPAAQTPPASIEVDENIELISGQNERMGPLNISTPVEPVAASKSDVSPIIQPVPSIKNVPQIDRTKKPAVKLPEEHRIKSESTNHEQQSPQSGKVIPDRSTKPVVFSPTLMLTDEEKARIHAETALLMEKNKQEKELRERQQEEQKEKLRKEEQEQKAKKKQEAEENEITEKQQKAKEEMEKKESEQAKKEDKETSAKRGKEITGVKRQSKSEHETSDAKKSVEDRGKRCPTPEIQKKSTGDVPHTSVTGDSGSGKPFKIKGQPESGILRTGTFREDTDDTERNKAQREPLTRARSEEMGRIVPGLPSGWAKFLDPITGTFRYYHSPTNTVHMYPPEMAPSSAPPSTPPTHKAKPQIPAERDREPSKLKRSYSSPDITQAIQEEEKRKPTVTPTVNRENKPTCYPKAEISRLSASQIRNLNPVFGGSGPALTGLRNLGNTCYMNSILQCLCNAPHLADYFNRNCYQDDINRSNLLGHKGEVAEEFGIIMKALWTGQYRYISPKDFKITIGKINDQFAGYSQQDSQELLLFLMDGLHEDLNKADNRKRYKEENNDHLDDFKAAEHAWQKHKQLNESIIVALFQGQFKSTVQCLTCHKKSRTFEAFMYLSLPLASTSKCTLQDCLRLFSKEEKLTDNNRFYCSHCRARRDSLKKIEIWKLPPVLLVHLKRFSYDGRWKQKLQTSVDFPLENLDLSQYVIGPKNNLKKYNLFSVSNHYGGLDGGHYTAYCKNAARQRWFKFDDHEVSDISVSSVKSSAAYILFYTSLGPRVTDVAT
UCHL1 block: human UCHL1 deubiquitinase inhibition; purified UCHL1, Ub-rhodamine cleavage fluorescence; 47,000 tested, 0.2% active; P09936; inhibition, % at 20 µM
Hits are given with their value; – = inactive. Rule as the data show it: active = inhibition above about 30%; inactive = the rest.

SMILES | USP7 inh | USP10 inh | USP8 block | UCHL1 block
O=C(Nc1ccc(OCc2ccccc2)cc1)NC1Cc2ccccc2C1 | – | – | – | –
COc1cccc(-n2cnc3cc(C(=O)NCCc4ccccc4)ccc3c2=O)c1 | – | – | 54 | –
Cc1cc2ncc(-c3ccsc3)c(N)n2n1 | – | – | – | –
Cc1ccc(C(=O)N2CCC(Oc3cc(N4CCCC4)ncn3)C2)cn1 (configuration not stated) | – | – | – | –
COc1ccc(OC)c(C(C(=O)NC2CCCCC2)N(C(=O)c2ccc3c(c2)OCCO3)c2ccc(C)cc2)c1 (configuration not stated) | – | – | 32.6 | –
CCN1Cc2c(C(=O)N3CCCCC3)ncn2-c2ccccc2S1(=O)=O | – | – | – | –
O=C(/C=C/c1nc2ccccc2o1)OCc1cc(F)cc2c1OC(c1ccccc1)OC2 (configuration not stated) | – | – | – | –
CC(=O)c1oc2nc3c(c(-c4ccc(Cl)cc4)c2c1N)CCc1ccccc1-3 | – | – | 65 | –
COC(=O)c1cc2c(ccn2-c2ccc(F)cc2)n1C | – | – | 36 | –
CCNC(=O)c1cc2nc(N(C)C)n(-c3ccccc3)c2s1 | – | – | 75 | –
CCCCCCCCCCCC1=C(O)C(=O)C=C(O)C1=O | 49.6 | 79.9 | 60.5 | –
COc1ccc(N2CCN(CCCNC(=O)c3ccc4c(=O)n(CCc5ccccc5)c(=O)[nH]c4c3)CC2)cc1 | – | – | – | –
Cc1noc(C)c1-c1ccc(S(=O)(=O)Nc2ccc(C#N)cc2)cc1 | – | – | 31.4 | –
CC1[C@@H]2[C@@H](C(=O)N3CCOCC3)C[C@H](CN1C(=O)c1ccc(O)cc1)N2C (some centres not stated) | – | – | – | –
CC(C)(C)c1ccc(C(=O)OCC(=O)Nc2ccc3c(c2)OCO3)cc1 | – | – | – | –
CC1=C(C)C(N(c2ccccc2)c2ccccc2)N(CCC(C)C)C1=O (configuration not stated) | – | – | 95 | –
COc1cccc(NS(=O)(=O)c2c[nH]c3ncccc23)c1 | – | – | – | –
O=C(Nc1ccc2c(c1)OCO2)c1cncc(NS(=O)(=O)c2ccc3c(c2)OCCO3)c1 | – | – | 45 | –
COCC(=O)Nc1cc(F)c2nc(N3CCOCC3)ccc2c1 | – | – | 89 | –
COC(=O)C1Cc2ccccc2CN1Cc1c(O)ccc2ccccc12 (configuration not stated) | – | – | – | –
C[C@H]1CN(C(=O)NC2CCCCC2)C[C@@H]1c1nc(-c2cccnc2)no1 | – | – | – | –
CCn1c(=O)n(CC(=O)c2ccc(F)cc2F)c2c(C(N)=O)nc(-c3ccco3)nc21 | – | – | 48 | –
COc1ccc(-n2ccc(=O)c(-c3nc(-c4ccccc4C)no3)n2)cc1 | – | – | 34.3 | –
Cc1cc2occ(CC(=O)N3CCCCC3c3nnc(-c4cnccn4)o3)c2cc1C (configuration not stated) | – | – | 30.2 | –
CC(C)(C)OC(=O)N1CCN(C(=O)c2cc3c(s2)CN(C2CC2)C3)CC1 | – | – | – | –
SMILES | USP7 inh | USP10 inh | USP8 block | UCHL1 block
CCn1c(SCc2nc(N)c3ccccc3n2)nc2ccccc21 | – | – | 33 | –
O=C(Nc1cc(Cl)ccc1NCc1ccccc1)c1cc(=O)[nH]c2ccccc12 | – | – | 44 | –
O=C(NCc1cc2ccccc2[nH]1)c1ccc(COc2ccc(Br)cc2)cc1 | – | – | 55 | –
Cc1ccc(OCCCn2c(CNC(=O)c3ccco3)nc3ccccc32)cc1 | – | – | 41 | –
CCCCCCC(C)/C=C(C)/C=C/C(=O)N[C@H]1CC2(O[C@H]1O)[C@@H]1O[C@@H]1C(=O)[C@@H]1O[C@@H]12 (some centres not stated) | – | – | – | –
O=C1c2oc3ccccc3c(=O)c2C(c2ccco2)N1c1nc2ccc(F)cc2s1 (configuration not stated) | – | – | – | –
CCc1nnc2c(NC(=O)Cc3ccc(OC)c(Cl)c3)cccn12 | – | – | – | –
Cc1ccc(OC(C)C(=O)N2CCN(Cc3cc(=O)n4ccsc4n3)CC2)cc1 (configuration not stated) | – | – | – | –
CN1C(=O)COc2cc(-c3noc(C(=O)NCc4ccc(F)cc4)n3)ccc21 | – | 54.8 | 40.6 | –
Nc1nc(-c2ccc[nH]2)cs1 | – | – | – | –
Cc1ccccc1NC(=O)C(Sc1ccc(NC(=O)c2ccccc2C(=O)O)cc1)c1ccccc1 (configuration not stated) | – | – | – | –
COc1cc2c(cc1OC)CN(C(=O)C1CC(=O)N(c3ccccc3)C1)CC2 (configuration not stated) | – | – | – | –
O=C(c1ccco1)N1CCC2(CC1)CC1(CO2)Nc2ccccc2-n2cccc21 (configuration not stated) | – | – | 67 | –
Cc1cccc(OCC(=O)Nc2cc(F)c3nc(N4CCOCC4)ccc3c2)c1 | – | – | 60 | –
COc1ccc(NC(=O)N2CCC3(CC2)Nc2ccccc2-n2cccc23)c(OC)c1 | – | – | – | –
COc1ccc(OC)c(NC(=O)c2sccc2Oc2ccc(F)cc2[N+](=O)[O-])c1 | – | – | – | –
O[C@H]1[C@H](NCc2ccccc2)[C@@H](c2cccnc2)C[C@H]1O | – | – | – | –
Clc1ccc(-c2cc3n(c2)CCc2cc4c(cc2-3)OCO4)cc1 | – | – | 70 | –
Cc1ccc2[nH]c(=O)c(CN(CC3COCCO3)S(=O)(=O)c3ccc(F)cc3)cc2c1 (configuration not stated) | – | – | 35.1 | –
COc1cc(Cl)ccc1Nc1ncc(C(=O)Nc2cc(OC)c(OC)c(OC)c2)c2ccccc12 | – | – | 33 | –
c1cc2c(cc1-c1cc(C3CCCCCN3)no1)OCO2 (configuration not stated) | – | – | – | –
N#Cc1c(-c2cccs2)cc(-c2cccs2)[nH]c1=O | – | – | – | –
O=C(O)C1CCN(C(=O)Nc2ccc3c(c2)OCO3)CC1 | – | – | – | –
OCCOc1ccc(CN2CCCn3c(nc4ccccc43)C2)cc1 | – | – | – | –
CC(C)NC(=O)N1CCC(c2nnc3ccc(C(=O)N4CCN(C)CC4)cn23)C1 (configuration not stated) | – | – | – | –
SMILES | USP7 inh | USP10 inh | USP8 block | UCHL1 block
COc1ccc(OC)c2c(C)cc(N3CC(C)CC(C)C3)nc12 (configuration not stated) | – | – | 98 | –
COc1ccc(Cn2c(=O)[nH]c3cc(C(=O)NCCCN4CCN(c5cccc(Cl)c5)CC4)ccc3c2=O)cc1 | – | 60 | 83 | –
COc1ccccc1CC(NC(C)=O)C(=O)NC1CCN(c2nc(C)cc(C)n2)CC1 (configuration not stated) | – | – | – | –
CC(C)(C)c1ccc(-c2nc3[nH]c(=O)cc(NC(=O)c4ccco4)n3n2)cc1 | – | – | 43 | –
Cc1ccc(Cn2nnc3c(=O)[nH]c(C4CCN(S(=O)(=O)c5ccc(S(=O)(=O)NC6CCCCC6)cc5)CC4)nc32)cc1 | – | – | – | –
O=C(CCCc1nnc2c(=O)n(-c3cccc(F)c3)ccn12)NCc1ccc(F)cc1 | – | – | 47.7 | –
